Reference: PubChem BioAssay AID493231 (Broad Institute, 2011)
Entries with a potency or affinity are not part of this list. Activity calls are given as the source filed them. How the calls were made is not given here.

The molecules below were run against Acyl-homoserine lactone acylase PvdQ (Pseudomonas aeruginosa (strain ATCC 15692 / DSM 22644 / CIP 104116 / JCM 14847 / LMG 12228 / 1C / PRS 101 / PAO1)) (UniProt Q9I194) (assay: P. aeruginosa PvdQ acylase inhibitors, dose response, biochemical, fluorescence, plate reader and imaging, cherry-picks (AID 493231;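 further: more negative values mean stronger inhibition of the acylase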)). Settings: purified PvdQ acylase, fluorogenic substrate; series mostly up to 10 µM.
Acyl-homoserine lactone acylase PvdQ (Pseudomonas aeruginosa (strain ATCC 15692 / DSM 22644 / CIP 104116 / JCM 14847 / LMG 12228 / 1C / PRS 101 / PAO1)), sequence (Q9I194 whole entry, looked up): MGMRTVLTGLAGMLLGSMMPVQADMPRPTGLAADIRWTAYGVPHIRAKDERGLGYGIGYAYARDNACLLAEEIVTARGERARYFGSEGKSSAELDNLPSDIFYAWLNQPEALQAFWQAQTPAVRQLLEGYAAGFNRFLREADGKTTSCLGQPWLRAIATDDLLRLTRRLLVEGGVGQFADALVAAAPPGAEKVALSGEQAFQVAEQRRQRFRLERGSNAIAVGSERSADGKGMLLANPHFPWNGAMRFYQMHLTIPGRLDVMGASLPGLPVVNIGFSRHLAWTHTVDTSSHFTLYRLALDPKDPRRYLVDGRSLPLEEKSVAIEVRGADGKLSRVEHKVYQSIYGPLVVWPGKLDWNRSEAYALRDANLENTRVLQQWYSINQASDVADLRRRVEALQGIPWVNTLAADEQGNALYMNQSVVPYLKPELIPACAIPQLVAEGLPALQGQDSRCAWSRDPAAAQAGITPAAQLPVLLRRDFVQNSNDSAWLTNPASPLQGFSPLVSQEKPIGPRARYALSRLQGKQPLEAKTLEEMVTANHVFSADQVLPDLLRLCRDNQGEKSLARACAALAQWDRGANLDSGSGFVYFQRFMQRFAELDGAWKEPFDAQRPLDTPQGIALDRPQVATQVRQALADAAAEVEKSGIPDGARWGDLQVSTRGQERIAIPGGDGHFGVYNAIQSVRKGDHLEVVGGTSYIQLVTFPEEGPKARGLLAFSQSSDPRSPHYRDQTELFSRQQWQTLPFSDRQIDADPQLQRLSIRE

outcome, inactive:
O=C1OC(Nc2ccc3c(c2)OCO3)c2ccccc21 (stereo not given)
O=C(O)c1cccc(CN2C(=O)c3ccccc3C2=O)c1
c1ccc2sc(-c3ccc4c(c3)OCO4)nc2c1
CS(=O)(=O)N1CCN(C(=O)Nc2ccccc2)CC1
COc1cc2nc(CN3CCN(S(=O)(=O)c4c(F)cccc4F)CC3)[nH]c(=O)c2cc1OC
O=C(c1ccc(-c2ccccc2)cc1)C1CCCN(C(=O)c2cncs2)C1 (stereo not given)
O=C1N(c2ccccc2)C[C@@H]2C[C@@H](c3cc4ccccc4o3)N3CCC[C@@]123
COc1ccc(OCCCC(=O)Nc2cccc(SC)c2)cc1
Cc1ccc(N(c2ncnc(N)c2[N+](=O)[O-])C2CCCCC2)cc1
CCOc1ccc(NC(=S)NCc2cccnc2)cc1
Cc1cc(C)cc(NC(=O)C(OC(=O)c2cccs2)c2ccccc2)c1 (stereo not given)
CCCSC1=C(C#N)C(c2ccc(OC)cc2)C2=C(CC(C)(C)CC2=O)N1 (stereo not given)
CC(C)CCN(CCC(C)C)C(CO)(CO)CO
N#Cc1cc([N+](=O)[O-])ccc1Oc1cccc(/C=N/NC(=O)c2cccc(Cl)c2)c1
CCn1c(Cc2ccccc2)nnc1SCC(=O)Nc1ccccc1
c1ccc(CCc2ccccn2)cc1
CCOC(=O)CSc1nnc(-c2ccc(S(=O)(=O)N3CCC(C)CC3)cc2)o1
COc1ccc(-c2nn(-c3ccccc3)cc2/C=C2/SC(=S)N(CCC(=O)O)C2=O)cc1
Cc1ccc(S(=O)(=O)NCc2ccccn2)cc1C
COC(=O)c1cc(S(=O)(=O)Nc2cccc(S(N)(=O)=O)c2)oc1C
COc1ccc(CCNC(=O)c2cccc(S(=O)(=O)N3CCc4ccccc4C3)c2)cc1
Cc1ccc2nc(-c3ccc(O)cc3)oc2c1
Cc1ccc2nc(-c3ccc(NS(=O)(=O)c4ccc(F)cc4)cc3)sc2c1
COc1ccc(-c2cn3cc(C)ccc3n2)cc1F
CCSc1nc2cc(OC)c(OC)cc2c(=O)n1CC
CN(C(=O)CCn1c(=S)oc2ccccc21)c1ccc(F)cc1
CC[N+](CC)(CC)C/C=C/CN1CCCCC1
COc1ccc(Cl)cc1C(=O)Nc1ccc(N(C)C(C)=O)cc1
COc1ccc(-c2onc3ccc(Br)cc23)cc1
CCOC(=O)c1ccc(N2CCN(c3ccccc3F)CC2)c(NC(=O)Nc2cccc(OC)c2)c1
CCOC(=O)Nc1ccc2nc(N3CCCCCC3)sc2c1
Cc1ccccc1OCCSc1nnc(-c2ccncc2)n1C
O=[N+]([O-])c1nn(-c2ccc(Cl)cc2)n(O)c1=NCc1ccccc1
CSC(=S)N/N=C/c1ccccc1
C=CCC1S/C(=N/N=C/c2cccs2)NC1=O (stereo not given)
